Measurements from PubChem BioAssay AID2685 (National Center for Advancing Translational Sciences (NCATS), 2010).
The campaign covered roughly 320,000 compounds. About 2,100 (0.66%) were called active. Another 53% or so got no clear call; they are omitted. Calls come from the whole dose curve; as a rule, active = well fitted inhibition curve with a large enough effect in the signal ratio, with a control signal flat (not every such curve was filed as active); inconclusive = small, poorly fitted or top-dose-only effect, or effect the other way, or a change in a side signal; inactive = flat fitted curve, though single readings scatter; the % refers to the signal ratio. Shown is part of a subset that was picked to be rich in actives.

experiment: qHTS Assay for Lipid Storage Modulators in Drosophila S3 Cells; details: BODIPY lipid droplet fluorescence, 18-24 h, cells fed with added oleic acid; cell number change: measured here: cell count max response; series mostly up to 46.1 µM;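 for cell number change: cells counted by Cell Tracker Red CMTPX staining in the red channel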
In short: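 Drosophila S3 cells loaded with oleic acid (400 uM, as added) and compounds at several concentrations; lipid droplets imaged by 488-nm laser-scanning cytometry, 500–530 nm intensity and object ratio to cell channel. Percent activity normalized to 20 uM Triacsin C.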
Potency is the fitted concentration of half-maximal effect.

| SMILES | Potency | cell number change |
| --- | --- | --- |
| O=C(Nc1ccccc1)c1cccc(N2C(=O)C3C4C=CC(C5CC45)C3C2=O)c1 (stereo unspecified) | 16.4 µM (active) | -4.48% |
| Cc1nc(N)nc(Nc2ccc(Cl)cc2)c1Br | inactive | 17.2% |
| COc1cccc(C(=O)COc2cccc(NC(=O)c3ccco3)c2)c1 | inactive | 29% |
| O=C(NCCN1CCOCC1)c1cccc(S(=O)(=O)N2CCCC2)c1 | inactive | 2.89% |
| CCN(c1ccccc1)S(=O)(=O)c1ccc(OC)c(NC(=O)CN2C(=O)NC(C)(C)C2=O)c1 | inactive | -3.73% |
| N=C1C(=O)OCC1c1ccccc1NC(=O)c1ccc(F)cc1 (stereo unspecified) | inactive | -9.08% |
| CN1/C(=C\C=N\NC(=O)c2ccc(O)cc2)C(C)(C)c2ccccc21 | 2.31 µM (active) | -19.2% |
| O=C(O)CC(C(=O)Nc1ccc(F)cc1)C1CCCO1 (stereo unspecified) | inactive | -13.3% |
| CC(Oc1ccc(-c2ccccc2)cc1)C(=O)N1CCOCC1 (stereo unspecified) | 2.91 µM (active) | 17.9% |
| Cc1cccc(NC(=O)c2ccc([N+](=O)[O-])o2)c1C | inactive | 8.85% |
| COc1ccccc1N=Nc1c(C)[nH]n(-c2ccccc2)c1=O | 14.6 µM (active) | 0.338% |
| COc1ccc(OC)c(NC(=O)CCN2C(=O)c3ccccc3C2=O)c1 | inactive | 23.6% |
| Cc1nc(SCC(=O)N(C)Cc2ccco2)c2c(C)c(C)sc2n1 | inactive | -25.2% |
| CC(=O)c1cccc(NC(=O)CN(C2CCCCC2)S(C)(=O)=O)c1 | inactive |  |
| COc1ccccc1NC(=O)c1sc(Cl)nc1C | inactive | 1.65% |
| Cc1c(N)cccc1-c1nc2ccccc2[nH]1 | inactive | -2.56% |
| O=C(Cc1ccccc1)NNS(=O)(=O)c1ccc([N+](=O)[O-])cc1 | 1.46 µM (active) | 0.088% |
| O=c1cc(CN2CCOCC2)c2cc(Cl)c(O)cc2o1 | inactive | -11.3% |
| CCC1CN(C(=O)N2CCC(C(=O)NCc3cc(OC)c(OC)c(OC)c3)CC2)c2ccccc2O1 (stereo unspecified) | inactive | -18% |
| O=C(CSc1nnnn1-c1ccc2c(c1)OCCO2)N1CCN(C(=O)c2ccco2)CC1 | inactive | -0.608% |
| Oc1[nH]c2ccccc2c1N=Nc1ccc(F)cc1 | 20.6 µM (active) | -4.65% |
| O=C(c1cccnc1Cl)N(Cc1ccccc1)Cc1ccccc1 | inactive | 4.31% |
| O=C1NC2c3ccccc3CC2O1 (stereo unspecified) | inactive | 17.5% |
| CC1Sc2ccc(S(=O)(=O)N3CCC(C(=O)Nc4ccc(Cl)cc4)CC3)cc2NC1=O (stereo unspecified) | inactive | 7.08% |
| COc1cc(C(=O)Nc2cc(-c3cn4cccnc4n3)ccc2C)cc(OC)c1OC | inactive | -3.97% |
| Cc1ccc(C(=O)N[C@H](C(=O)OCc2cc(=O)n3c(n2)sc2ccccc23)C(C)C)cc1 | inactive | -15.4% |
